Among all 5,500 compounds or so, about 2,000 (36%) were called active. Not shown: some 18% with an inconclusive outcome. Rule as the data show it: active = normalized growth mostly below about 0.91 (no sharp cut-off); inconclusive = no clear call, values can overlap the other calls; inactive = mostly above about 0.92. Some of the results follow.
Assay: chemical genetic growth profiling, strain panel (AID 1159580);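 also: tested at 20 µM; growth read once vehicle control cultures reached saturation at 30 °C; 1 = growth at the plate median or of vehicle wells; lower values mean less growth of the strain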
Conditions: S. cerevisiae deletion strains, growth OD

Measured: normalized growth

NC(C(=O)O)c1cc(=O)[nH]o1 (centres undefined)
inactive: locus YAL013W, strain DEP1, hits give low values 1.02 | locus YAL040C, strain CLN3, hits give low values 1.01 | locus YCL061C, strain MRC1 (second series), hits give low values 1 | locus YDR150W, strain NUM1, hits give low values 1 | locus YDR363W, strain ESC2, hits give low values 1.04 | locus YER002W, strain NOP16, hits give low values 1.01 | locus YGR229C, strain SMI1, hits give low values 1.04 | locus YMR263W, strain SAP30, hits give low values 1 | locus YMR307W, strain GAS1, hits give low values 1.01 | locus YNL153C, strain GIM3, hits give low values 1.04 | locus YNL175C, strain NOP13, hits give low values 1.02 | locus YNL197C, strain WHI3, hits give low values 0.999 | locus YNL224C, strain SQS1, hits give low values 0.996 | locus YOR083W, strain WHI5 (second series), hits give low values 1.01
